VP16 counter = VP16 counterscreen qHTS for inhibitors of ROR gamma transcriptional activity; hit rate 3.5% among 310,000; AID 2546, 2010; Potency, µM (highest dose often 53.6 µM), without a hit: at the highest dose activity, negative = inhibition, usual class: inhibitors; Drosophila S2 Gal4-VP16 UAS-luciferase, luminescence, 20 h;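 also: Gal4-VP16 expression switched on by copper sulfate through the metallothionein promoter; potency is read from the fitted curve at half-maximal effect; nearly all actives have a fitted effect of over 50% in size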
TSHR antag = Antagonists of the Thyroid Stimulating Hormone Receptor: HTS campaign | Thyrotropin receptor (Homo sapiens), P16473 | activity change, negative = inhibition, % at 11.5 µM | hit rate 0.2% among 330,000 | AID 504810, 2011 | TSHR-expressing cells, TSH-stimulated cAMP HTRF, 2 h; hits give low values;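 active = activity change below a set negative limit, meaning inhibition stronger than a set level, cut at about -70% in these data; inconclusive = activity change between two set negative limits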
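Freshly harvested TSHR cells receive pin-tooled compound, then EC80 TSH at 4nM final. After 2 hours at 37 deg C, antibody in lysis buffer and cAMP-d2 are added; 30 minutes at ambient temperature precede the HTRF read.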
B2AR arrestin = qHTS assay of beta-arrestin-biased ligands of beta2-adrenergic receptor; AID 492947, 2010; hit rate 0.02% among 330,000; beta-arrestin recruitment to beta2AR, cell-based reporter; Beta-2 adrenergic receptor (Homo sapiens), P07550; Potency, µM (doses to about 46.1 µM), for the others: at the top dose activation, actives largely listed as activators;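 also: potency is read from the fitted curve at half-maximal effect; 0% = DMSO controls and full agonism = EC100 isoproterenol or metaproterenol; nearly all actives have a fitted effect of over 65% in size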
RORgamma inh = qHTS for inhibitors of ROR gamma transcriptional activity. Potency, µM (top dose mostly 53.6 µM), without a hit: top-dose activity change, negative = inhibition, hits mostly inhibitors. hit rate 5.4% among 310,000. Drosophila S2 Gal4-RORgamma UAS-luciferase reporter, 20 h; also: potency is read from the fitted curve at half-maximal effect; nearly all actives have a fitted effect of over 60% in size
Target sequence (P51450 whole entry, looked up, the tested form may be a part): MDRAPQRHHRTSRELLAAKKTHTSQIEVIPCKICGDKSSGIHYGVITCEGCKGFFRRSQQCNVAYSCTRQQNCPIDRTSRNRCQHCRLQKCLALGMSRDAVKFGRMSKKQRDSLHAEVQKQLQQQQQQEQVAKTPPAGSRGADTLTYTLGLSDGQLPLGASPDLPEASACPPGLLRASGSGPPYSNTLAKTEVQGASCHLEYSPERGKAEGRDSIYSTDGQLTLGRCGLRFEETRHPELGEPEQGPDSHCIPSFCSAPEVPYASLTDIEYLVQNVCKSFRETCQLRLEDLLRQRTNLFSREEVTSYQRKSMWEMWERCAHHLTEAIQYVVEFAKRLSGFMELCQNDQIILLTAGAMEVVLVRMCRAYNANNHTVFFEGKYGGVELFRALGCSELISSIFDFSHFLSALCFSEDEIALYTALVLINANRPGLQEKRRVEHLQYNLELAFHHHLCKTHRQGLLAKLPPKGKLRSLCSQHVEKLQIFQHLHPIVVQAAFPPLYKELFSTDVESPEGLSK
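Stable Schneider cell line, Gal4 DNA-binding domain fused to ROR gamma, UAS-luciferase. Cmpd 1 hr RT → CuSO4 700 uM final → 20 hr RT → luciferase reagent 10 min → luminescence.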
ELG1 repair inh = qHTS screen for small molecules that inhibit ELG1-dependent DNA repair in human embryonic kidney (HEK293T) cells expressing luciferase-tagged ELG1; Potency, µM (titrated, usually from 46.1 µM), inactives show at the highest dose activity change, negative = inhibition, hits mostly inhibitors; AID 504467, 2011; HEK293T ELG1-luciferase reporter, luminescence, 16 h; DNA damage induced by 5-fluorouridine; hit rate 2.3% among 330,000; also: potency is read from the fitted curve at half-maximal effect; nearly all actives have a fitted effect of over 55% in size
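5-Fluorouridine DNA damage + compound/DMSO, 2,000 cells/well, 16 h, 37 °C/5% CO2. ONE-Glo, 30 min RT, luminescence. Readout = decrease in reporter signal.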
* marks the source's active call; other numbers are inactive results; ? = inconclusive; / = no result given; [ ] = another dose, or the depositor's remark. Only some compounds are listed: those with a hit (about 7.5% of all), similar ones and a draw of the others. Unless noted, calls follow the shape of the dose curve; as a rule, active = well fitted curve in the direction sought with a large enough effect; inconclusive = small, poorly fitted or top-dose-only effect, or another doubt; inactive = no such curve, though single readings can be large; an effect the other way counts as inactive or inconclusive. Unless noted, % is scaled to controls: 0 for no effect and ±100 for the full control effect.

SMILES | VP16 counter | TSHR antag | B2AR arrestin | RORgamma inh | ELG1 repair inh
COc1cc2c(cc1NC(=O)COCC(=O)O)oc1ccccc12 | -10% | -5 | 0% | 2% | 4%
Cn1c(=O)c2[nH]c(CNCc3ccccc3Cl)nc2n(C)c1=O | -1% | 31 | 0% | 15% | -1%
COC(=O)c1c(-c2cccc3ccccc23)csc1NC(=O)Cc1ccc(OC)c(OC)c1 | -22% | -21 | 0% | 4% | 21µM*
CCc1cc(-c2n[nH]c(=S)n2Cc2ccccc2)cs1 | 6.3µM* | -12 | 0% | 3.2µM* | 8%
CCOc1ccc(NC(=O)CN(C)C(=O)c2n[nH]c(=O)c3ccccc23)cc1OCC | / | -4 | -1% | / | 6%
CCOC(=O)c1csc(NC(=O)c2cc(OC)c(OC)c(OC)c2)n1 | -11% | 24 | -1% | -9% | 5.8µM*
CO[C@@H]1/C=C\CC(=O)N2CCC[C@@H]2C(=O)OC[C@H](C)C(=O)OC[C@H]1C | 3%[10 µM] | / | / | 13%[10 µM] | /
CCc1ccccc1NC(=S)N(CCN(C)C)Cc1cccs1 | 2%[10 µM] | 0 | 0% | 11µM* | ?
CN(C(=O)COn1nnc2ccc(Cl)cc21)C1CCS(=O)(=O)C1 (centres undefined) | / | / | 0% | / | 24%
C[C@H](NC(=O)c1nc[nH]c1C(=O)N[C@@H](Cc1ccccc1)C(=O)OCc1ccccc1)C(=O)OC(C)(C)C | ? | -18 | -1% | ? | -2%
C/C(=N\NC(=O)Cn1cc([N+](=O)[O-])cn1)c1ccc(O)cc1 | -10% | -1 | -1% | 18% | 0%
COc1ccc2[nH]c(C(=O)N/N=C/c3ccccc3OC)cc2c1 | -14% | -5 | 0% | -5% | ?
CCOc1ccccc1N=NC1C(=O)N(C(N)=S)N=C1C (centres undefined) | 1µM* | -20 | 1.1µM* | 0.71µM* | 9%
O=C(NC(=S)N1CCCC(C(F)(F)F)C1)c1ccc(F)cc1 (centres undefined) | 0.71µM* | -1 | 5% | 0.56µM* | 2%
COc1ccc(CC(=O)NC(=S)Nc2ccc(S(N)(=O)=O)cc2)cc1 | ? | -1 | 1% | 16% | -4%
CC1Cc2ccccc2N1C(=S)NC(=O)c1ccc(Cl)cc1Cl (centres undefined) | 0.71µM* | -10 | 0% | 0.35µM* | -5%
COC(=O)c1ccc2nc(NC(=O)C3CC3)sc2c1 | ? | -5 | 0% | 8.9µM* | ?
CC(C)C[C@H](NC(=O)c1nc[nH]c1C(=O)NC1CCN(C(=O)OC(C)(C)C)CC1)C(=O)OCc1ccccc1 | ? | -13 | -1% | -22% | 15%
O=c1c2ccccc2nc(-c2ccc(Cl)cc2Cl)n1O | ? | -6 | 0% | 10µM* | -25%
O=C(CC1SC(=Nc2ccc(OC(F)F)cc2)N(CCC2=CCCCC2)C1=O)Nc1ccccc1F (centres undefined) | -10% | -13 | 3% | 2% | ?
O=c1c(-c2ccc(O)cc2)coc2c(C3OC(CO)C(O)C(O)C3O)c(O)ccc12 (centres undefined) | -7% | / | / | -7% | /
CCC(=O)c1ccc(Oc2nc3c(c(=O)n(C)c(=O)n3C)n2CC)cc1 | -2% | -8 | 0% | 16% | 15µM*
O=C(NNc1nc2ccc(Cl)cc2s1)c1cc(-c2cccs2)nc2ccccc12 | ? | 0 | -2% | 1.1µM* | ?
COCCN(C(=O)COC(=O)CSc1ccc2ccccc2c1)c1c(N)n(Cc2ccccc2)c(=O)[nH]c1=O | / | -5 | 0% | / | 3%
COC(=O)c1ccccc1NC(=O)CN1CCN(C(=O)c2ccco2)CC1 | 15% | 1 | -2% | ? | -10%
SMILES | VP16 counter | TSHR antag | B2AR arrestin | RORgamma inh | ELG1 repair inh
O=C(c1cccs1)N1CCN(c2ccccc2)CC1 | ? | -1 | 0% | -27% | -4%
CCOc1cc2[nH]c(=S)n(C(C)C)c(=O)c2cc1OCC | 7.1µM* | 2 | -1% | 2µM* | ?
COC(=O)[C@@H]1C[C@H]1[C@@H](NC(=O)c1ccc(Br)cc1)c1ccccc1 | 24% | / | / | -28% | /
CC(C)C(=O)Nc1nnc(-c2ccccc2)o1 | ? | 5 | 0% | ? | ?
S=C1NC2=C(CCCC2=C2SCCS2)C(c2ccccc2)N1 (centres undefined) | ? | -1 | 0% | 7.1µM* | ?
Cn1c(SCC(=O)c2ccccc2)nnc1-c1ccncc1 | 25% | -5 | 0% | 10% | ?
COc1ccc(-c2nc3cnc(N(C)C)nc3n(Cc3ccc(F)cc3)c2=O)cc1 | -8% | / | / | 17% | /
C=CCN1CCCC1CNC(=O)c1cc(S(N)(=O)=O)cc(OC)c1OC (centres undefined) | -5% | / | / | -23% | /
Cc1[nH]c(=S)sc1Cc1ccc(F)cc1 | 10µM* | -11 | 0% | 4µM* | -9%
COc1cc(/C=N/NC(=O)c2cncc(Br)c2)cc([N+](=O)[O-])c1O | ? | -18 | ? | 0.32µM* | ?
CC(=O)NCc1ccc(C(=O)CCl)s1 | 7.1µM* | 7 | 3% | 11µM* | ?
S=c1[nH]nc(-c2ccco2)n1/N=C/c1cccc(Cl)c1Cl | ? | -14 | -1% | ? | -6%
N#CCC(=O)N/N=C/c1c2ccccc2cc2ccccc12 | ? | -21 | -1% | 11µM* | -7%
Cc1ccc(NC(=S)NNC(=O)c2ccc(N3CCOCC3)c([N+](=O)[O-])c2)cc1Cl | 13µM* | 2 | 1% | 16µM* | 8%
COc1cc(/C=N/N=C2/NC(=O)C(Cc3ccc(F)cc3)S2)ccc1O (centres undefined) | ? | -4 | -1% | 13µM* | ?
CCc1c(C(=O)N/N=C/c2sccc2C)nnn1-c1nonc1N | 10µM* | -10 | 0% | 10µM* | ?
O=C(NC(=S)Nc1nc(-c2ccc(Br)cc2)cs1)c1ccco1 | 8% | -19 | 0% | 2.8µM* | -5%
Cc1ccc(S(=O)(=O)N(C)C)cc1NC(=S)Nc1cccc2ccccc12 | ? | 5 | -1% | ? | 18%
Cc1ccc(NC(=S)N/N=C2\CC(C)(C)Oc3ccc(O)cc32)cc1 | 5µM* | 2 | 9% | 5.6µM* | -16%
CCCc1nc2oc3c(NCC4CCCO4)ncnc3c2c2c1COC(C)(C)C2 (centres undefined) | 0% | 5 | 0% | 11% | -16%
Cc1cccc(NCc2ccc(O)c3ncccc23)c1 | ? | 1 | 0% | 6.3µM* | -3%
Cc1cc(OCC(=O)Nc2ccncc2)ccc1[N+](=O)[O-] | ? | 2 | 0% | 5µM* | 7.3µM*
CCOC(CCn1c(SCC(=O)Nc2cc(C)on2)nc2ccccc2c1=O)OCC | 1% | -4 | 0% | -5% | 21µM*
C=CN1CCCC1=O | -3% | / | / | 36% | /

Source: PubChem (National Center for Advancing Translational Sciences (NCATS))
